{"source": "PubChem BioAssay (Tox21)", "note": "Results filed as inconclusive are left out. Entries that show only a call come without a potency. Unmarked numbers belong to inactive results. Calls of active or inactive are those of the source. Calls follow the shape of the dose curve; as a rule, active = well fitted cell-killing curve with a large enough effect in the repeat runs; inconclusive = weak or mixed curves, or effect the other way; inactive = flat fitted curve, though single readings scatter. Potency is read from the fitted curve at half-maximal effect.", "data": [{"assay": "cAMP Responsive Elements (CRE) small molecule agonists, cell-based qHTS assay: qHTS cell viability counter screen (AID 2060914);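 also: viability read after 3 h of compound exposure; nearly all actives have a fitted effect of over 50% in size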", "details": "CRE-bla HEK293T viability, CellTiter-Glo luminescence, 5 h; series mostly up to 92.4 µM", "source_text": "National Center for Advancing Translational Sciences [NCATS]\nDivision of Preclinical Innovation [DPI]\nU.S. Environmental Protection Agency [EPA]\nNational Institutes of Environmental Health Sciences [NIEHS]\nNational Toxicology Program [NTP]\nU.S. Food and Drug Administration [FDA]\nCREB (cyclic-AMP Responsive Element Binding Protein) is a cellular transcription factor. It binds to certain DNA sequences called cAMP Responsive Elements (CRE) and regulates the transcription of the genes. […] This cell line can be used to find agonists/antagonists of the cyclic AMP signaling pathway. The activation of the report gene under culture conditions can be detected by fluorescence intensity. This cell line has been used to screen the Tox21 10K compound library to identify agonists that induce oxidative stress. The cytotoxicity of the Tox21 compound library against the CRE-bla cell line was tested in parallel by measuring the cell viability using CellTiter-Glo assay (Promega, Madison, WI) in the same wells.\nTox21 Assay Protocol Summary:\nCRE-bla Hek 293T cells were suspended in assay medium (DMEM containing 10% dialyzed FBS, 0.1 mM NEAA, 1 mM sodium pyruvate and 25 mM HEPES) and dispensed at 2,000 cells/5 uL /well into 1536-well black wall/clear bottom plates using a Multidrop Combi (ThermoFisher Scientific, Waltham, MA) dispenser. After the assay plates were incubated at 37 C/5% CO2 for 18 hrs, 23 nL of compounds dissolved in DMSO, positive controls or DMSO only was transferred to the assay plate by a pintool workstation (Kalypsys, San Diego, CA). After the plates were incubated at 37 C/5% CO2 for 3 hrs, 1 uL of LiveBLAzer B/G FRET substrate (Invitrogen, Carlsbad, CA) was added to each well using Bioraptr Flying Reagent Dispenser (FRD, Aurora Discovery, San Diego, CA). The plates were incubated at room temperature for 2 h, then fluorescence intensities were measured using an Envision plate reader (PerkinElmer, Shelton, CT) at Excitation 405nm, Emission 460nm and 530nm. The % activity was determined from the ratio of 460nm/530nm. For cell viability readout that measures cytotoxicity, 4 uL /well of CellTiter-Glo reagent was added into the assay plates using Bioraptr FRD. After 30 min incubation at room temperature, the luminescence intensity in the assay plates was measured using a ViewLux (PerkinElmer, Shelton, CT) plate reader.", "values": [{"compound": "COc1ccc(CCO)cc1", "Potency": "inactive"}, {"compound": "CC1=C(C/C=C(\\C)CCC[C@H](C)CCC[C@H](C)CCCC(C)C)C(=O)c2ccccc2C1=O", "Potency": "inactive"}, {"compound": "CCc1nn(CCCN2CCN(c3cccc(Cl)c3)CC2)c(=O)n1CCOc1ccccc1", "Potency": "inactive"}, {"compound": "CCN1CCC[C@H]1CNC(=O)c1cc(S(N)(=O)=O)ccc1OC", "Potency": "inactive"}, {"compound": "CC/C=C\\C/C=C\\C/C=C\\CCCCCCCC(=O)OC", "Potency": "inactive"}, {"compound": "Cn1c(=O)c2c(ncn2CCO)n(C)c1=O", "Potency": "inactive"}, {"compound": "O=C(O)P(=O)(O)O", "Potency": "inactive"}, {"compound": "C/C(CC(C)C)=N\\O", "Potency": "inactive"}, {"compound": "CC(=O)OC1CC(C)OC(C)O1", "note": "(stereo not given)", "Potency": "inactive"}, {"compound": "N#CCc1ccccc1[N+](=O)[O-]", "Potency": "inactive"}, {"compound": "CCC(C)OC(=O)c1ccc(O)cc1", "note": "(stereo not given)", "Potency": "inactive"}, {"compound": "C#Cc1ccc(-c2ccccc2F)cc1", "Potency": "inactive"}, {"compound": "CC(C)c1ccc(C(C)C)cc1", "Potency": "inactive"}, {"compound": "CCOCN(C(=O)CS(=O)(=O)O)c1c(C)cccc1CC", "Potency": "inactive"}, {"compound": "CN(C)c1ccc(C(c2ccccc2)c2ccc(N(C)C)cc2)cc1", "Potency": "inactive"}, {"compound": "Cc1ccc(N)c(S(=O)(=O)O)c1", "Potency": "inactive"}, {"compound": "O=C(C(Cl)Cl)N1CCOC12CCCCC2", "Potency": "inactive"}, {"compound": "CCOC(=O)NNc1nncc2ccccc12", "Potency": "inactive"}, {"compound": "Cc1cccc(Nc2cc(Cl)nc(SCC(=O)O)n2)c1C", "Potency": "inactive"}, {"compound": "O=C(O)O", "activity change, negative = cytotoxicity": "-5.94% [at 8.39 µM]"}, {"compound": "CCCCCCOc1ccccc1C(N)=O", "Potency": "inactive"}, {"compound": "O=C(O)c1ccccc1S", "Potency": "inactive"}, {"compound": "CN(C)CCOc1ccccc1Cc1ccccc1", "Potency": "inactive"}, {"compound": "CC[C@H](C)C(=O)O[C@H]1C[C@H](O)C=C2C=C[C@H](C)[C@H](CC[C@@H](O)C[C@@H](O)CC(=O)O)[C@H]21", "Potency": "5.45 µM (active)"}, {"compound": "O=S(=O)(O)c1ccccc1", "Potency": "inactive"}, {"compound": "O=C1CCCC1", "Potency": "inactive"}, {"compound": "COC(=O)CCCCCCCC(=O)OC", "Potency": "inactive"}, {"compound": "Oc1ccccc1-c1nnco1", "Potency": "inactive"}, {"compound": "CN1C(=O)OC(C)(C)C1=O", "Potency": "inactive"}, {"compound": "CCSC(=O)N(CC(C)C)CC(C)C", "Potency": "inactive"}, {"compound": "O=C(NCCc1c[nH]c2ccccc12)c1cccnc1", "Potency": "inactive"}, {"compound": "c1ccc2c(c1)-c1ccc3ccc4cccc5cc-2c1c3c45", "Potency": "inactive"}, {"compound": "CN1CCN(Cc2cc(-c3ccc4[nH]c(=O)oc4c3)co2)[C@@H](c2ccc(F)cc2)C1", "Potency": "inactive"}, {"compound": "C#CCOC(=O)[C@@H](C)Oc1ccc(Oc2ncc(Cl)cc2F)cc1", "Potency": "inactive"}, {"compound": "CCN(CC)CCOC(=O)C1(c2ccccc2)CCCC1", "Potency": "inactive"}, {"compound": "CC(C)[C@H]1CC[C@@H](C)CC1=O", "Potency": "inactive"}, {"compound": "C=CCn1c(=O)n([C@@H]2O[C@H](CO)[C@@H](O)[C@H]2O)c2nc(N)[nH]c(=O)c21", "Potency": "inactive"}, {"compound": "CCCCCC/C=C\\CCCCCCCC(=O)O", "Potency": "inactive"}, {"compound": "C=CC(C)(CCC=C(C)C)OC(C)=O", "note": "(stereo not given)", "Potency": "inactive"}, {"compound": "NC(=O)Cc1cccc(C(=O)c2ccccc2)c1N", "Potency": "inactive"}]}]}
